In the library only some 32% were active in any assay of this set; here they are far more common.
CYP2C9 act = increases human cytochrome P450 2C9 activity. recombinant CYP2C9, luciferin-H conversion, luminescence; stronger effect = higher value; factor 1 = untreated enzyme, 0 = blocked. activation factor at 5 µM. 96,000 tested, 1.4% active. AID 1024;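 active = activation factor of 2 or more for CYP2C9 at a 5 µM dose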;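 also: 0 = sulfaphenazole-blocked wells and 1 = vehicle-only wells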
CYP2C19 act = increases human CYP2C19 enzyme activity; recombinant CYP2C19, luciferin-H EGE luminescence; stronger effect = higher value; 0 = fully inhibited enzyme, 1 = untreated enzyme; activation factor at 5 µM; 96,000 tested, under 10 active;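 active = activation factor of at least 2 at 5 µM in the primary screen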;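 also: 0 = wells with 2.5 mM tranylcypromine and 1 = vehicle-only wells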
Target sequence (P33261 whole entry, looked up): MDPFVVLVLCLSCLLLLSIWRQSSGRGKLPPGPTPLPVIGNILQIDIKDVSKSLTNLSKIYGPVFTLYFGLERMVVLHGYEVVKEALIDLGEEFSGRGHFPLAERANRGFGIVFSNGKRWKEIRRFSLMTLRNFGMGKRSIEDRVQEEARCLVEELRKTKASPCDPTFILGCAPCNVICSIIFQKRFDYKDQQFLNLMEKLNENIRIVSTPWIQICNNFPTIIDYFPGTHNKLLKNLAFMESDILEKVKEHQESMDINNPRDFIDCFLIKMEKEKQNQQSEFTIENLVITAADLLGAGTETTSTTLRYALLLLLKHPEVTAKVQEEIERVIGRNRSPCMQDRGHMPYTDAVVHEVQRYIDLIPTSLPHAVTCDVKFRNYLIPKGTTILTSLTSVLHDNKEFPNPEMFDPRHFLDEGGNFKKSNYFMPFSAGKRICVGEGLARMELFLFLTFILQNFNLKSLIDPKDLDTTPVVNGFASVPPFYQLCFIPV
CYP2C9 inh = human CYP2C9 inhibition | P11712 | CYP2C9 Supersomes, luciferin-H conversion, luminescence | inhibition, % at 5 µM | 96,000 tested, 20% active;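 active = blocking of liver enzyme CYP2C9 beyond about 50% at 5 µM, limit read from the data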
PostGolgi ctrl = inhibits growth of the yeast control strain. 98,000 tested, 5% active. efflux-deficient yeast background strain, growth absorbance A615, 16 h. AID 738. inhibition, % at 10 µM
PostGolgi yeast = growth inhibition of a yeast mutant, post-Golgi transport screen. post-Golgi transport phenotypic cell assay. inhibition, % at 10 µM. 98,000 tested, 0.9% active. AID 739;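 also: yeast cells grown in 1536-well plates; yeast grown about 18 h at 30C before absorbance read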
CYP2C19 inhib = human CYP2C19 inhibition; P33261; CYP2C19 Supersomes, luciferin-H EGE luminescence, 30 min; inhibition, % at 5 µM; 96,000 tested, 21% active;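 active = CYP2C19 inhibition above a set limit at 5 µM in the primary screen, cut at about 50% in these data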;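 also: plate controls were negative control wells for no effect and 2.5 mM tranylcypromine positive control for full effect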
Numbers without * were called inactive; · = no result shown. Rule as the data show it, unless noted: active = inhibition above about 30%; inactive = the rest.

SMILES	CYP2C9 act	CYP2C19 act	CYP2C9 inh	PostGolgi ctrl	PostGolgi yeast	CYP2C19 inhib
O=C1C(=O)c2ccccc2-c2ccccc21	0.1	0	93*	38*	7	98*
CCOc1ccccc1C1SCC(=O)Nc2c1c(=O)[nH]n2C(CC)CC (stereo not drawn)	1	1	-1	8	2	2
C=CCn1c(O)c(C(CC)=NCc2cc(OC)cc(OC)c2)c(=O)[nH]c1=O	0	0.5	95*	34*	0	46
CCCNC(=O)c1c(N)n(Cc2ccco2)c2nc3ccccc3nc12	0.7	1.1	33	22	-1	-9
CN1C2CCC1CC(OC(=O)c1cc(Cl)cc(Cl)c1)C2 (stereo not drawn)	1.1	0.9	-9	-5	21	10
Cc1ccc2nc3c(cc2c1)CC1(C(=O)N(C)C(=O)N(C)C1=O)C1CCCCN31 (stereo not drawn)	0.5	0.4	50*	2	-4	64*
COc1ccccc1N1CCN(Cc2ccc(Br)s2)CC1	0.2	0.1	78*	4	-5	94*
Cc1ccc(OCC(=O)NCCN2CCN(C(=O)COc3ccc(C)cc3)CC2)cc1	0.6	0.6	38	0	7	37
CC1CCC/C=C/C2CC(O)CC2C(O)/C=C/C(=O)O1 (stereo not drawn)	1.1	0.9	-11	0	0	11
CCn1c(O)c(C(c2ccccn2)c2c(O)n(CC)c(=S)[nH]c2=O)c(=O)[nH]c1=S	0.9	1	9	3	4	-3
CCC(=NCc1ccc(F)cc1)c1c(O)n(C)c(=O)n(C)c1=O	0.3	0.2	67*	9	19	84*
Fc1cccc(CCNCc2ccccn2)c1	1	0.9	-2	-2	-4	14
Cc1ccc(S(=O)(=O)Cc2ccc(C(=O)N3CCC4(CC3)OCCO4)o2)cc1	0.3	0.4	70*	-2	-1	62*
Nc1ccc(S(=O)(=O)N2CCCCC2c2cccnc2)cc1 (stereo not drawn)	1	0.7	0	1	6	31
CC(N)C(=O)c1ccco1 (stereo not drawn)	0.9	1	9	7	11	1
CN(C)c1ccc2c(c1)N=C(c1ccco1)OP2(=S)N1CCOCC1 (stereo not drawn)	0.8	1	18	16	-1	3
Cc1ccc(-n2c(O)c(C=NC3CCCCC3N)c(=O)[nH]c2=O)cc1C (stereo not drawn)	1	1	2	-3	10	-3
O=C(CNS(=O)(=O)c1cccs1)N1CCC2(CC1)OCCO2	1.1	0.5	-10	6	2	52*
c1ccc2c(NC3=NCCS3)cccc2c1	0.8	0.6	20	5	0	44
CC12CN3CCN(CC(C3)C1O)C2 (stereo not drawn)	0.9	0.9	10	7	5	13
CN1C(=O)N(C)C(=O)C2(Cc3cc(N)ccc3N3CCN(c4ccccc4F)CC32)C1=O (stereo not drawn)	0.6	0.6	39	3	0	44
Cc1nn(Cc2ccccc2)c(C)c1C(=O)OCC(=O)NCc1ccco1	0.3	0.4	70*	6	-2	60*
CC(Cc1ccccc1Sc1ccc(O)cc1)N(C)C (stereo not drawn)	1.1	0.8	-14	-6	-5	24
O=c1cccc2n1CC1CC2CN(Cc2ccc3c(c2)OCO3)C1 (stereo not drawn)	0.5	0.4	52*	·	·	57*
CCN(CC)c1ccc(CN2CC=C(c3ccc(F)cc3)CC2)cc1	1.1	0.7	-10	22	60*	27
SMILES	CYP2C9 act	CYP2C19 act	CYP2C9 inh	PostGolgi ctrl	PostGolgi yeast	CYP2C19 inhib
Cc1cc(S(=O)(=O)NCC(C)C)ccc1OCC(=O)N1CCN(Cc2ccccc2)CC1	0.3	0.5	66*	30	-2	50*
CCN1CCN(Cc2cc(Br)cc(Br)c2O)CC1	0.9	0.4	9	10	-2	60*
O=C1C(c2ccccc2)=C(N2CC2)c2ccccc21	0.9	0.7	7	12	0	34
CNP1(NC)=NC(C(F)(F)F)=NC(C(F)(F)F)=N1	0.9	0.9	7	0	-1	11
O=C(CN1CC(c2ccccc2)CC1=O)Nc1ccc(F)cc1 (stereo not drawn)	·	·	·	13	12	·
COc1cc(C)c(CN2CCN(c3ccccc3)CC2)cc1C	0.9	0.4	6	7	-3	56*
O=C(C1CC(=O)N(C2CCCCCCC2)C1)N1CCC2(CC1)OCCO2 (stereo not drawn)	1	0.8	4	-2	-1	17
O=C(COc1ccc2ccccc2c1)N1CCN(Cc2c[nH]c3ccccc23)CC1	0.8	0.8	22	13	3	19
Cc1ccc(N2C(=O)NC(=O)/C(=C/c3ccc(OC(=O)c4cccs4)cc3)C2=O)cc1	1	0.5	-2	32*	1	54*
COc1ccccc1N1CCN(Cc2cc(C)c(C)cc2O)CC1	2.1*	0.2	-110	-4	5	79*
O=C(Cc1ccccc1)N1CCN(Cc2cccnc2)CC1	1	0.2	-1	10	-5	76*
CSCCC(N=Cc1c(O)n(-c2ccc(Cl)cc2)c(=O)[nH]c1=O)C(=O)OC(C)(C)C (stereo not drawn)	0.9	0.9	10	13	4	13
Nc1c(C(=O)OCC2CCCO2)c2nc3ccccc3nc2n1Cc1cccs1 (stereo not drawn)	0.4	0.6	57*	9	-2	41
O=C(NCc1cccnc1)NC1CCCCC1	0.9	0.7	11	6	17	26
O=C(c1ccco1)c1cn(Cc2ccc(Cl)cc2)c2ccccc12	0.1	0.2	94*	24	11	84*
Cc1ccc(S(=O)(=O)N(C)CCCC(=O)N2CCN(c3ccccn3)CC2)cc1	0.7	0.5	33	13	-6	52*
CN1C(=O)N(C)C(=O)C2(Cc3c(ccc4ccccc34)N(C)C2)C1=O	0.7	0.3	34	13	-2	66*
Cc1ccc2nc3c(cc2c1)CC1(C(=O)N(C)C(=O)N(C)C1=O)C1COCCN31 (stereo not drawn)	0.8	1	19	32*	-3	4
CCOC(=O)N1CCN(C(C)C(=O)c2c[nH]c3ccccc23)CC1 (stereo not drawn)	0.2	0.1	84*	12	-4	92*
CN1CCN(Cc2ccc(Br)s2)CC1	1.2	1	-22	6	4	0
CCN(CC)CCN=Cc1c(O)n(C2CCCCCC2)c(=O)[nH]c1=O	0.8	0.8	16	7	19	21

Screening data (PubChem)
